Sampled rows, rich in hits. Any-hit rate of the full collection: about 3.4%.
MITF primary: MITF inhibitors, primary screen, biochemical, AlphaScreen, human; AlphaScreen MITF homodimerization, bead proximity signal; inhibition, % at 2.6 µM; 650,000 compounds, 0.91% hits; in the data active means inhibition above about 50%
GPR151 ag: activators of human GPR151, primary screen, cell-based, PathHunter beta-arrestin, luminescence. G-protein coupled receptor 151 (Homo sapiens), Q8TDV0. PathHunter beta-arrestin GPR151 cells. activation, % at 11.2 µM. 650,000 compounds, 1% hits; in the data active means activation above about 4.9%
Target sequence (Q8TDV0 whole entry, looked up): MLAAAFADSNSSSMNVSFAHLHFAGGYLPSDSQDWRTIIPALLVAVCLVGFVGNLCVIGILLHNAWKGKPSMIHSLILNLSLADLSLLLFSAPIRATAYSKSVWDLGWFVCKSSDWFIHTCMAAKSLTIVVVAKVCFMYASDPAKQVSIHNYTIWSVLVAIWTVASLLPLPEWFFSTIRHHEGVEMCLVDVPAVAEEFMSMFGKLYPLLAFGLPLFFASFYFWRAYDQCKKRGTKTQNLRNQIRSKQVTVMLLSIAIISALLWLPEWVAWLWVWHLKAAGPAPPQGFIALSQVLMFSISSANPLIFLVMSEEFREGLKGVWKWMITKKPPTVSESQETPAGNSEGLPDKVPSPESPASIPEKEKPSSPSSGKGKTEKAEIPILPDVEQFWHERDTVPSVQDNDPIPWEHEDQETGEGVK
TEAD-YAP inh: TEAD-YAP interaction inhibition, primary screen, TEAD-YAP interaction inhibitor project, luminescence, HEK-TIYL cells; TEAD-Gal4/YAP UAS-luciferase luminescence; inhibition, % at 9.12 µM; AID 1259422, 2018; 640,000 compounds, 1.4% hits; in the data active means inhibition above about 32%
FBW7 act: FBW7 E3 ligase activators, primary screen, biochemical, AlphaScreen, human | AlphaScreen FBW7–phospho-cyclin E peptide binding, activator screen | 650,000 compounds, 0.13% hits | normalized activity (activation), % at 26.1 µM; in the data active means normalized activity above about 1.9%;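 further: purified mutant Fbw7 with reduced substrate affinity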
GPR151 conf act: GPR151 activators, triplicate retest, confirmation, cell-based, PathHunter beta-arrestin, luminescence; shares compounds with GPR151 ag; GPR151 PathHunter beta-arrestin cells, 90 min; % of EA-reagent control over plate median; activation, % at 11.2 µM; 6,700 tested, under 10 active; AID 1508609, 2020;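 active means mean percent activation across replicates above the confirmation screen cutoff of 4.91%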
GPR119 ag: GPR119 activators in beta-arrestin cells, counter-screen for GPR151 activator project, cell-based, PathHunter beta-arrestin, luminescence, triplicate. shares compounds with GPR151 ag. 90 min; 0 = compound-well median, 100 = enzyme-acceptor control. activation, % at 11.2 µM. 6,700 compounds, 0.3% hits;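 active means mean percent activation in the counterscreen above 29.09%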;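 further: counterscreen on off-target GPR119 to flag nonselective hits from the GPR151 activator screen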
A number is an active result.

`Cc1nnc(SCC(=O)N2CCCC2)n(N)c1=O` gave MITF primary inactive, GPR151 ag 5.5, TEAD-YAP inh inactive, FBW7 act inactive, GPR151 conf act inactive and GPR119 ag inactive.
CS(=O)(=O)Nc1ccccc1Oc1ccccc1 was read as MITF primary inactive, GPR151 ag 7.9, TEAD-YAP inh inactive, FBW7 act inactive, GPR151 conf act inactive and GPR119 ag inactive.
`CN(Cc1nc(-c2cccnc2)no1)S(=O)(=O)c1ccc2ccccc2c1` gave MITF primary inactive, GPR151 ag 5.1, TEAD-YAP inh inactive, FBW7 act inactive, GPR151 conf act inactive and GPR119 ag inactive.
`S=C(NCc1ccco1)N1CCN(Cc2ccccc2)CC1` gave MITF primary inactive, GPR151 ag inactive, TEAD-YAP inh inactive and FBW7 act inactive.
CCCS(=O)(=O)N1CC(=O)N(c2ccccc2OC)C(C)(C(=O)NC2CCCC2)C1 (stereo unspecified) was read as MITF primary inactive, GPR151 ag 6.0, TEAD-YAP inh inactive, FBW7 act inactive, GPR151 conf act inactive and GPR119 ag inactive.
For COc1ccc(CNC(=O)NCc2noc3ccccc23)cc1 the results were MITF primary inactive, GPR151 ag inactive, TEAD-YAP inh inactive and FBW7 act inactive.
`Fc1ccccc1-c1cccc2ccc(N3CCN(c4ncnc5nc[nH]c45)CC3)nc12` gave MITF primary inactive, GPR151 ag 6.3, TEAD-YAP inh inactive, FBW7 act inactive, GPR151 conf act inactive and GPR119 ag inactive.
`O=[N+]([O-])c1ccc(CSC2=NCCN2)cc1` gave MITF primary inactive, GPR151 ag 7.2, TEAD-YAP inh inactive, FBW7 act inactive, GPR151 conf act inactive and GPR119 ag inactive.
Screening O=C(COC(=O)c1cc(S(=O)(=O)N2CCOCC2)ccc1F)Nc1cccc(F)c1 returned MITF primary inactive, GPR151 ag 6.5, TEAD-YAP inh inactive, FBW7 act inactive, GPR151 conf act inactive and GPR119 ag inactive.
CCc1nc2ccc(-c3ccc4nc(CC)oc(=O)c4c3)cc2c(=O)o1 was read as MITF primary inactive, GPR151 ag 8.8, TEAD-YAP inh inactive, FBW7 act inactive, GPR151 conf act inactive and GPR119 ag inactive.
`N#Cc1cc(-c2ccnc(Nc3ccc(-n4cnc(N5CCCC(O)C5)n4)cc3)n2)cc(N2CCOCC2)c1` (stereo unspecified) gave MITF primary inactive, GPR151 ag inactive, TEAD-YAP inh inactive and FBW7 act inactive.
CCOC(=O)c1ccc(N2C(=O)CC(Cc3ccc(Cl)cc3)C2=O)cc1 (stereo unspecified) was read as MITF primary inactive, GPR151 ag 9.6, TEAD-YAP inh inactive, FBW7 act inactive, GPR151 conf act inactive and GPR119 ag inactive.
`N#Cc1cc(N)c(Nc2ccccc2)cc1C#N` gave MITF primary inactive, GPR151 ag inactive, TEAD-YAP inh inactive and FBW7 act inactive.
Screening O=C(c1ccsc1)N1CCc2ccc(NC(=O)C3(c4ccccc4)CC3)cc2C1 returned MITF primary inactive, GPR151 ag 5.9, TEAD-YAP inh inactive, FBW7 act inactive, GPR151 conf act inactive and GPR119 ag inactive.
`NC(=O)C1(Nc2ccccc2)CCCCC1` gave MITF primary inactive, GPR151 ag 6.8, TEAD-YAP inh inactive, FBW7 act inactive, GPR151 conf act inactive and GPR119 ag inactive.
For O=C(Nc1ccnn1C1CCN(Cc2nc3ccccc3s2)CC1)C1CC1 the results were MITF primary inactive, GPR151 ag inactive, TEAD-YAP inh inactive and FBW7 act inactive.
For COC(=O)C(NC(=O)c1cccs1)C12CC3CC(CC(C3)C1)C2 (stereo unspecified) the results were MITF primary inactive, GPR151 ag 5.1, TEAD-YAP inh inactive, FBW7 act inactive, GPR151 conf act inactive and GPR119 ag inactive.
`CC(=O)N1CCC(C(=O)N2CCC(C(=O)NC(c3ccccc3)c3ccccn3)CC2)CC1` (stereo unspecified) gave MITF primary inactive, GPR151 ag inactive, TEAD-YAP inh inactive and FBW7 act inactive.
Screening O=C(Nc1ccc2[nH]ncc2c1)c1cccnc1OC1CCN(Cc2ccccc2)CC1 returned MITF primary inactive, GPR151 ag inactive, TEAD-YAP inh inactive and FBW7 act inactive.
O=C(C[n+]1cccc(Br)c1)c1cccs1 was read as MITF primary inactive, GPR151 ag 7.8, TEAD-YAP inh inactive, FBW7 act inactive, GPR151 conf act inactive and GPR119 ag inactive.
For CC(=O)N1CCc2cc(S(=O)(=O)N(C)c3ccc(Br)cc3)ccc21 the results were MITF primary inactive, GPR151 ag inactive, TEAD-YAP inh inactive and FBW7 act inactive.
`O=C(CCN1C(=O)C2C3C=CC(C3)C2C1=O)N1CCN(c2ccccc2Cl)CC1` (stereo unspecified) gave MITF primary inactive, GPR151 ag inactive, TEAD-YAP inh inactive and FBW7 act inactive.
For O=C1N[C@H](Cc2ccccc2)C(=O)N2CCN(C(=O)c3ccccc3)C[C@H]12 the results were MITF primary inactive, GPR151 ag inactive, TEAD-YAP inh inactive and FBW7 act inactive.
O=C(O)c1ccc(N=c2oc3cc(O)ccc3cc2C(=O)Nc2ccccc2)cc1 was read as MITF primary inactive, GPR151 ag inactive, TEAD-YAP inh inactive and FBW7 act inactive.
O=[N+]([O-])c1ccc(N2CCCC2)c(Cl)c1 was read as MITF primary inactive, GPR151 ag inactive, TEAD-YAP inh inactive and FBW7 act inactive.
For CN1CCN(c2cc(-c3cn[nH]c3)ccc2NC(=O)Cc2cccc(Cl)c2)CC1 the results were MITF primary inactive, GPR151 ag 5.2, TEAD-YAP inh inactive, FBW7 act inactive, GPR151 conf act 6.6 and GPR119 ag 54.
O=C1CCCC2=C1C(c1ccc(F)cc1)Nc1ccc(C(=O)c3ccccc3)cc1N2 (stereo unspecified) was read as MITF primary inactive, GPR151 ag inactive, TEAD-YAP inh inactive and FBW7 act inactive.
Cc1ccc(N(CCC(=O)NNC(=O)C2CCCCC2)S(=O)(=O)c2ccccc2)cc1 was read as MITF primary inactive, GPR151 ag inactive, TEAD-YAP inh inactive and FBW7 act inactive.
For Cc1ccc(Nc2nnc(SCC(=O)N3CCCC3)s2)cc1 the results were MITF primary inactive, GPR151 ag 5.6, TEAD-YAP inh inactive, FBW7 act inactive, GPR151 conf act inactive and GPR119 ag inactive.
